# Assay outcomes (PubChem)
# FBW7 activator – activators of human E3 ligase FBW7 | AlphaScreen FBW7–phospho-cyclin E peptide binding, activator screen | Q969H0 | normalized activity (activation), % at 26.1 µM | actives 0.13% (n = 650,000) | AID 1259310; in the data active means normalized activity above about 1.9%;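 further: purified mutant Fbw7 with reduced substrate affinity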
# MITF primary – human MITF inhibition, primary screen; O75030; AlphaScreen MITF homodimerization, bead proximity signal; inhibition, % at 2.6 µM; actives 0.91% (n = 650,000); in the data active means inhibition above about 50%;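 further: 0% = vehicle wells with protein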
# GPR151 activ – activates the human receptor GPR151; Q8TDV0; PathHunter beta-arrestin GPR151 cells, luminescence; activation, % at 11.2 µM; actives 1% (n = 650,000); AID 1508602; in the data active means activation above about 4.9%;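 further: 0% = median of compound wells and 100% = cells with positive control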
# TEAD-YAP block – TEAD-YAP interaction inhibition; actives 1.4% (n = 640,000); inhibition, % at 9.12 µM; HEK-TIYL cells, TEAD-Gal4/YAP UAS-luciferase luminescence; AID 1259422; in the data active means inhibition above about 32%;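 further: 0% = median of test compound wells and 100% = reference inhibitor wells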
# GPR151 confirm – human GPR151 activation, confirmation screen; shares compounds with GPR151 activ; GPR151 PathHunter beta-arrestin cells, luminescence, 90 min; % of EA-reagent control over plate median; activation, % at 11.2 µM; 6,700 tested, under 10 active; AID 1508609;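 active means mean percent activation across replicates above the confirmation screen cutoff of 4.91%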
# GPR119 counter – activates human GPR119 in a GPR151 counter-screen; shares compounds with GPR151 activ; GPR119 PathHunter beta-arrestin cells, luminescence, 90 min; 0 = compound-well median, 100 = enzyme-acceptor control; activation, % at 11.2 µM; actives 0.3% (n = 6,700); AID 1508611;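 active means mean percent activation in the counterscreen above 29.09%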;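 further: counterscreen on off-target GPR119 to flag nonselective hits from the GPR151 activator screen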
# Target sequence (Q8TDV5 whole entry, looked up): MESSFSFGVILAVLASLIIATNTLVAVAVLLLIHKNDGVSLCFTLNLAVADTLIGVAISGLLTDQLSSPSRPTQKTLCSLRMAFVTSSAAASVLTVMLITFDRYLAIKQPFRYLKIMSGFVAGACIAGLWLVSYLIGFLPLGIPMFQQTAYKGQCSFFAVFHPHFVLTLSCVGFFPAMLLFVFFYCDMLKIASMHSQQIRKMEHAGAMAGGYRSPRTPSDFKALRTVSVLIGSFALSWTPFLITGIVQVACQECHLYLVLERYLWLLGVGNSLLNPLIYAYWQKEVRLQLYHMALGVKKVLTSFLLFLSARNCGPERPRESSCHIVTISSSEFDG
# * marks the source's active call; other numbers are inactive results; . = not tested or not shown. Compounds with a hit are over-represented: about 3.5% of the library has one in this group of screens.
SMILES,FBW7 activator,MITF primary,GPR151 activ,TEAD-YAP block,GPR151 confirm,GPR119 counter
COc1ccccc1NC(=O)C1CC(=O)OC1(C)C (stereo not drawn),1,3,0,1,.,.
CN(Cc1ccccc1)C(=O)CCC1CCN(C(=O)C(=O)c2ccccc2)CC1,0,-7,5.2*,-19,-1,2
CN(CCc1ccccc1)C1CCCN(Cc2cccnc2)C1 (stereo not drawn),0,8,-1,10,.,.
O=C(COc1ccccc1Cl)N/N=C/c1ccc(F)cc1,0,-7,-1,-8,.,.
CC(NS(=O)(=O)c1ccc2c(c1)NC(=O)CC(=O)N2)c1ccccc1 (stereo not drawn),0,-7,8.3*,-1,1,12
Nc1nc(Oc2ccccc2)nc2c1ncn2-c1ccccc1,0,3,0,4,.,.
CO[C@@H]1COC(=O)[C@H](COCc2ccccc2)NC(=O)C/C=C/[C@@H](C)[C@H](OC)COC(=O)[C@H](C)NC(=O)C/C=C/C1C (stereo partly drawn),0,23,4.9*,.,0,13
COC(=O)C1=C(C)N(Cc2ccccc2)C(=O)N[C@H]1c1cccc(C(F)(F)F)c1,0,-10,8.6*,.,-1,-10
Cc1cccc(CCNS(=O)(=O)c2c(C)n[nH]c2C)c1,0,-4,-1,-3,.,.
O=C(NC1CCN(C(=O)NCc2ccccc2)CC1)c1cccc(F)c1,0,-1,5.6*,-3,0,-6
O=[N+]([O-])c1cc(S(=O)(=O)N2CCOCC2)ccc1NN=C1C2CC3CC(C2)CC1C3,0,2,5.0*,-3,1,2
O=C(c1ccc(Cl)cc1)N1CCN(c2ccc([N+](=O)[O-])c(NCc3ccco3)c2)CC1,0,8,6.0*,-7,-1,-13
COc1ccc2cc(CCNC(=O)/C=C\c3ccc4c(c3)OCO4)c(=O)[nH]c2c1,0,7,12*,8,0,2
COCCNC(=O)CC(NS(=O)(=O)c1ccc(C)cc1)c1cccc(OC)c1OC (stereo not drawn),0,-11,0,1,.,.
C/C(=N\NC(=O)COc1ccccc1[N+](=O)[O-])c1ccc(Cl)cc1,0,-11,7.1*,-17,0,-1
COc1ccc(Cl)cc1/C=C/c1[nH]c(=O)[nH]c(=O)c1[N+](=O)[O-],0,-19,7.3*,5,2,24
C=CCNC(=O)C1CCN(C(=O)NCc2ccccc2)CC1,0,0,10.0*,1,0,-1
O=C(N=C1N=C2C=CC(Cl)=CN2Cc2ccccc21)c1ccc(Cl)c([N+](=O)[O-])c1,0,-1,17*,-16,1,-6
O=C(COc1ccccc1Br)NC1CCCCC1,0,-9,1,-62,.,.
CCCCCCC1(C)NC(=S)N(c2ccc(C)cc2)N1 (stereo not drawn),0,-1,0,-3,.,.
C#C[C@]1(O)CC[C@H]2[C@@H]3CCC4=CC(=O)CC[C@@H]4[C@H]3CC[C@@]21C,0,26,0,.,.,.
Cc1c(C(=O)Nc2ccc(F)cc2)sc2ncn(C)c(=O)c12,0,6,-1,-39,.,.
Cc1sc(NC(=O)c2ccco2)c(CN2CCN(CCO)CC2)c1C,0,1,25*,14,1,1
COc1ccc(OC(=O)COc2ccccc2Cl)cc1,0,-15,7.8*,-9,0,8
Cc1ccc(N2C(=O)CC(Sc3ccc(F)cc3)C2=O)cc1 (stereo not drawn),0,-10,0,10,.,.
CC(C)N(CCNc1nc(Nc2nccc3ccccc23)nc2c1ncn2C1CCCCC1)C(C)C,0,-12,-2,-4,.,.
COc1ccc(C(=O)Nc2ccc(C(=O)N3CCCCC3)cc2)cc1,1,3,-1,-10,.,.
O=C(CSCc1ccc(Cl)cc1)NCCSCc1ccco1,0,5,7.8*,-3,-1,-16
CCOc1c(Cl)cc(CNCC(C)C)cc1OC,0,1,6.2*,11,-1,-14
O=C(COc1ccccc1-c1ccccc1)NNC(=O)COc1ccccc1[N+](=O)[O-],0,8,7.1*,-9,-1,2
